Source: PubChem BioAssay (NCI)
This is part of a sample that, as a whole, favours compounds with a hit. Of some 83,000 tested, about 20% had one in any assay.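 48-hour exposure, single concentration, 96-well plates; percent growth endpoint where 0 means no net growth. Active: below 10.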 Activity calls are given as the source filed them.

tested on: NCI/ADR-RES ovarian; experiment: NCI-60 one-dose screen, 48 h (100 = growth as untreated, 0 = no growth, -100 = all killed); conditions: 10 µM unless noted

Structure (SMILES)	growth
CCC(=O)Nc1nnc(Cc2ccc(OC)c(OC)c2)s1	81.3% (inactive)
NC(=O)c1cc(Cl)ccc1NC(=O)COc1ccccc1	31.4% (inactive)
CCC12CCC3c4ccc(O)cc4CCC3C1CC(O)C2O (stereo not drawn)	47.1% (inactive)
O=C1NC(=S)S/C1=C\c1cccc([N+](=O)[O-])c1	96.8% (inactive)
CCCCCn1c(=N)n(CC(O)COc2cccc(C)c2)c2ccccc21 (stereo not drawn)	3.77% (active)
Cn1c2ccccc2c2nn(C(=O)c3ccccc3)c(=O)nc21	110% (inactive)
N#CC1=C(N)Oc2cc(N)ccc2C1c1ccc(F)cc1 (stereo not drawn)	44.9% (inactive)
COc1ccc(-c2c3c(N)c4c(nc3nc3c2c(C)nn3-c2ccccc2)CCCCC4)cc1	86.9% (inactive)
CC(C)OC1=C(Cl)C(=O)c2ccccc2C1=O	87.2% (inactive)
O=c1[nH]c(-c2ccccn2)nc2sc3c(c12)CCCCCC3	24.6% (inactive)
COc1c(O)c2c3c(c1OC)-c1ccccc1CC3N(S(=O)(=O)c1ccc(C)cc1)CC2 (stereo not drawn)	40% (inactive)
O=C1/C(=C/c2ccccc2F)CNC/C1=C\c1ccccc1F	10.9% (inactive)
CN([N-]C(=O)CC(=O)[N-]N(C)C(=S)c1ccccc1)C(=S)c1ccccc1.[Cu+2]	-3.82% (active)
COC(=O)c1ccc(C(=O)Nc2ccccc2N)cc1	53.1% (inactive)
FC(F)(F)c1cc(CNc2ncc(Br)c(Cl)n2)cc(C(F)(F)F)c1	93.2% (inactive)
COc1ccc(NC(=O)COc2ccccc2)c(C(N)=O)c1	5.8% (active)
Cn1c2ccccc2c2nn(Cc3ccccc3)c(=O)nc21	109% (inactive)
CCCCNNC(=O)c1ccc(Br)cc1	23.5% (inactive)
Cc1nc2cc(Nc3nc(Nc4ccc(F)cc4)nc(-c4cccs4)n3)ccc2n1Cc1ccccc1	57.3% (inactive)

Structure (SMILES)	growth
Cc1ccc(C2SCC(=O)N2NC(=O)c2[nH]c3ccc(F)cc3c2-c2ccccc2)cc1 (stereo not drawn)	92% (inactive)
O=S(=O)(OCCO)c1ccccc1	102% (inactive)
Cc1ccc(S(=O)(=O)N2CCc3ccc(O)c4c3C2CCc2ccccc2-4)cc1 (stereo not drawn)	104% (inactive)
Cc1nc2cc(Nc3nc(N4CCOCC4)nc(N4CCN(C)CC4)n3)ccc2n1Cc1ccccc1	110% (inactive)
Clc1ccc(C2=NN(c3ccccc3)[C@H](c3cn(-c4ccccc4)nc3-c3ccccc3)C2)cc1	105% (inactive)
COc1cccc(OC)c1OC(=O)c1ccccc1	105% (inactive)
CCSc1nnc2c3cc(Br)ccc3n(C)c2n1	109% (inactive)
Cc1nn(-c2ccccc2)c2nc3nc4c(c(N)c3c(-c3ccc(Cl)cc3)c12)CCCC4	106% (inactive)
Cc1ccc(S(=O)(=O)N(c2ccc(Cl)cc2)c2ccc(Br)cc2C(=O)O)cc1	115% (inactive)
Cc1ccc2c(c1)c(Sc1ccc(C(=O)NO)cc1)c1n2CN(C)CC1	53.1% (inactive)
COc1cc(CNCCCN2C(=O)c3ccc4c5c(ccc(c35)C2=O)C(=O)N(CCCNCc2cc(OC)c(OC)c(OC)c2)C4=O)cc(OC)c1OC	71.1% (inactive)
CCCCCCCCCCCC(=O)[O][Sn]([CH2]CCC)([CH2]CCC)[CH2]CCC	-80.5% (active)
COc1cc(NC(=O)COc2ccccc2)c(C(N)=O)cc1OC	10.2% (inactive)
C=CC(=O)N1CC2(CCC(n3nc(-c4ccc(Oc5ccccc5)cc4)c4c(N)ncnc43)CC2)C1	-9.16% (active)
CC(=O)OC[C@H](O)[C@@]1(O)CC[C@H]2[C@@H]3CCC4=CC(=O)CC[C@]4(C)[C@H]3[C@@H](O)C[C@@]21C	102% (inactive)
Cc1ccc(S(=O)(=O)N2CCc3ccc(O)c4c3C2Cc2cc(Cl)ccc2-4)cc1 (stereo not drawn)	42.6% (inactive)
COc1cc(/C=C/C(=O)C(=Cc2ccc(F)c(F)c2)C(=O)/C=C/c2ccc(O)c(OC)c2)ccc1O	57.6% (inactive)
Cc1ccc(S(=O)(=O)N2CCc3ccc(O)c4c3C2Cc2ccc3c(c2-4)OCO3)cc1 (stereo not drawn)	9.54% (active)
O=C(Nc1nc2ccccc2[nH]1)C(=O)Nc1nc2ccccc2[nH]1	98.7% (inactive)

tested on: T-47D breast; experiment: as above; conditions: 10 µM

Structure (SMILES)	growth
CCC(=O)Nc1nnc(Cc2ccc(OC)c(OC)c2)s1	-18.7% (active)
CCC12CCC3c4ccc(O)cc4CCC3C1CC(O)C2O (stereo not drawn)	93.9% (inactive)
O=C1NC(=S)S/C1=C\c1cccc([N+](=O)[O-])c1	90.2% (inactive)
CCCCCn1c(=N)n(CC(O)COc2cccc(C)c2)c2ccccc21 (stereo not drawn)	-0.186% (active)
N#CC1=C(N)Oc2cc(N)ccc2C1c1ccc(F)cc1 (stereo not drawn)	96.6% (inactive)
COc1ccc(-c2c3c(N)c4c(nc3nc3c2c(C)nn3-c2ccccc2)CCCCC4)cc1	61.2% (inactive)
CC(C)OC1=C(Cl)C(=O)c2ccccc2C1=O	-24.6% (active)
O=c1[nH]c(-c2ccccn2)nc2sc3c(c12)CCCCCC3	42.6% (inactive)
COc1c(O)c2c3c(c1OC)-c1ccccc1CC3N(S(=O)(=O)c1ccc(C)cc1)CC2 (stereo not drawn)	62% (inactive)
COc1cc(-c2nc3ccccc3o2)cc(CN2CCN(c3ccccc3)CC2)c1O	91.5% (inactive)
O=C1/C(=C/c2ccccc2F)CNC/C1=C\c1ccccc1F	9.26% (active)
CN([N-]C(=O)CC(=O)[N-]N(C)C(=S)c1ccccc1)C(=S)c1ccccc1.[Cu+2]	-52.7% (active)
FC(F)(F)c1cc(CNc2ncc(Br)c(Cl)n2)cc(C(F)(F)F)c1	89.8% (inactive)
Cc1nc2cc(Nc3nc(Nc4ccc(F)cc4)nc(-c4cccs4)n3)ccc2n1Cc1ccccc1	23.3% (inactive)
Cc1ccc(C2SCC(=O)N2NC(=O)c2[nH]c3ccc(F)cc3c2-c2ccccc2)cc1 (stereo not drawn)	91.3% (inactive)
Cc1ccc(S(=O)(=O)N2CCc3ccc(O)c4c3C2CCc2ccccc2-4)cc1 (stereo not drawn)	94% (inactive)
Cc1nc2cc(Nc3nc(N4CCOCC4)nc(N4CCN(C)CC4)n3)ccc2n1Cc1ccccc1	99.6% (inactive)
Clc1ccc(C2=NN(c3ccccc3)[C@H](c3cn(-c4ccccc4)nc3-c3ccccc3)C2)cc1	112% (inactive)
COc1cccc(OC)c1OC(=O)c1ccccc1	104% (inactive)
Cc1nn(-c2ccccc2)c2nc3nc4c(c(N)c3c(-c3ccc(Cl)cc3)c12)CCCC4	108% (inactive)
Cc1ccc2c(c1)c(Sc1ccc(C(=O)NO)cc1)c1n2CN(C)CC1	23.4% (inactive)
COc1cc(CNCCCN2C(=O)c3ccc4c5c(ccc(c35)C2=O)C(=O)N(CCCNCc2cc(OC)c(OC)c(OC)c2)C4=O)cc(OC)c1OC	-56.9% (active)
CCCCCCCCCCCC(=O)[O][Sn]([CH2]CCC)([CH2]CCC)[CH2]CCC	-89.9% (active)
C=CC(=O)N1CC2(CCC(n3nc(-c4ccc(Oc5ccccc5)cc4)c4c(N)ncnc43)CC2)C1	14.6% (inactive)
CC(=O)OC[C@H](O)[C@@]1(O)CC[C@H]2[C@@H]3CCC4=CC(=O)CC[C@]4(C)[C@H]3[C@@H](O)C[C@@]21C	113% (inactive)
Cc1ccc(S(=O)(=O)N2CCc3ccc(O)c4c3C2Cc2cc(Cl)ccc2-4)cc1 (stereo not drawn)	65.4% (inactive)
COc1cc(/C=C/C(=O)C(=Cc2ccc(F)c(F)c2)C(=O)/C=C/c2ccc(O)c(OC)c2)ccc1O	44.1% (inactive)
CCOC(=O)c1cc2c(n(C)c1=O)-c1cnn(-c3ccc(OC)cc3)c1CC2	82.8% (inactive)
Cc1ccc(S(=O)(=O)N2CCc3ccc(O)c4c3C2Cc2ccc3c(c2-4)OCO3)cc1 (stereo not drawn)	46% (inactive)
O=C(Nc1nc2ccccc2[nH]1)C(=O)Nc1nc2ccccc2[nH]1	95.4% (inactive)
